# L3MBTL1 inh-1: qHTS Assay for the Inhibitors of L3MBTL1. hit rate 0.66% among 230,000. AlphaScreen L3MBTL1–H3K9me1 peptide binding. AID 485360, 2010. Lethal(3)malignant brain tumor-like protein 1 (Homo sapiens), Q9Y468. Potency, µM (titrated, usually from 57.1 µM), actives largely listed as inhibitors; also: nearly all actives have a fitted effect of over 60% in size
#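 AlphaScreen assay: L3MBTL1 (50 nM final) was preincubated 30 min at room temperature with biotinylated H3(1-15)K9me1 peptide (75 nM final), then 30 min with library compounds; streptavidin donor and nickel chelate acceptor beads (10 ug/mL final) added, 30 min dark.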
# G9a block: qHTS Assay for Inhibitors of Histone Lysine Methyltransferase G9a; hit rate 8.8% among 350,000; Potency, µM (series often up to 102 µM), hits mostly inhibitors; Histone-lysine N-methyltransferase EHMT2 (Homo sapiens), Q96KQ7; G9a H3K9 monomethylation, AlphaScreen, 2 h; also: nearly all actives have a fitted effect of over 75% in size
# Target sequence (Q96KQ7 913-1193 limits assumed): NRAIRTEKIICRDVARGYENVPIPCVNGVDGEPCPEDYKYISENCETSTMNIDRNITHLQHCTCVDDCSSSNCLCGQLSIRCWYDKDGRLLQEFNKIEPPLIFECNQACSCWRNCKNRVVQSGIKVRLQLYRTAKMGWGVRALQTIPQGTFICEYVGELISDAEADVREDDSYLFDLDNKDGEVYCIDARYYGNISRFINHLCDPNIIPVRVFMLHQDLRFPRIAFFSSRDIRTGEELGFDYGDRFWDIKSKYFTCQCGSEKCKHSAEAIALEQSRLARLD
#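 Step 1: enzyme (final 20 nM) with compound, 15 min RT. Step 2: substrate peptide 500 nM and SAM 20 uM, 2 h RT. Step 3: anti-H3K9me1 antibody and AlphaScreen beads, 10 min, then plate read.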
# HP1b binding inh: HTS for Inhibitors of HP1-beta Chromodomain Interactions with Methylated Histone Tails | Chromobox protein homolog 1 (Homo sapiens), P83916 | AlphaScreen HP1-beta / biotin-H3K9me3 peptide binding | Potency, µM (top dose mostly 114 µM), usual class: inhibitors | hit rate 0.56% among 390,000; also: nearly all actives have a fitted effect of over 70% in size
# Target sequence (P83916 whole entry, looked up): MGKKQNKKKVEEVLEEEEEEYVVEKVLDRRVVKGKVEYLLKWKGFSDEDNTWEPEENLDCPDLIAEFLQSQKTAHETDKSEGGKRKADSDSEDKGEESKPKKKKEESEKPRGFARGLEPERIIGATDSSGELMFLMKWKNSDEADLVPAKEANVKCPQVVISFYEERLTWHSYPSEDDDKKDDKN
#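 AlphaScreen: HP1-beta (50 nM) preformed 30 min with biotin-H3(1-18)K9me3 peptide (50 nM) in PBS pH 7.4, 0.01% Tween-20. Compound added for 30 min at RT, then streptavidin donor/nickel chelate acceptor beads (10 ug/mL) for 30 min.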
# BAZ2B inh: qHTS Assay for Inhibitors of BAZ2B | Bromodomain adjacent to zinc finger domain protein 2B (Homo sapiens), Q9UIF8 | AID 504333, 2011 | Potency, µM (highest dose often 114 µM), actives largely listed as inhibitors | AlphaScreen BAZ2B-H3K14Ac peptide displacement | hit rate 4.4% among 360,000; also: nearly all actives have a fitted effect of over 60% in size
#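 Compounds, titrated to a top concentration of 110 uM, were incubated 30 min at room temperature with preformed BAZ2B/acetyl-K14 H3 peptide complex (50 nM each). Proximity signal was measured by AlphaScreen after 20 min with beads.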
# JMJD2A Tudor: qHTS Assay for Inhibitors of JMJD2A-Tudor Domain; Lysine-specific demethylase 4A (Homo sapiens), O75164; AlphaScreen JMJD2A-Tudor / H3K4me3 peptide binding; Potency, µM (series often up to 114 µM), hits mostly inhibitors; hit rate 4.4% among 390,000; AID 504339, 2011; also: nearly all actives have a fitted effect of over 50% in size
# L3MBTL1 inh-2: qHTS Assay for the Inhibitors of L3MBTL1: Hit Validation; shares compounds with L3MBTL1 inh-1; L3MBTL1 methyl-lysine binding inhibition, biochemical qHTS; Potency, µM, actives largely listed as inhibitors; hit rate 91% among 500; AID 540279, 2011; also: nearly all actives have a fitted effect of over 70% in size
# AlphaScreen ctr2: qHTS Assay for the Inhibitors of L3MBTL1: Hit Validationin AlphaScreen Counterscreen; 500 tested, under 10 active; AlphaScreen counterscreen, signal inhibition; Potency, µM (highest dose often 57.1 µM), most hits filed as inhibitors; shares compounds with L3MBTL1 inh-1
# Numbers stand for hits; . = inactive; ? = inconclusive; / = not tested or not shown; [ ] = dose if it differs, or a comment. Rows were chosen to be rich in hits. Some 11% of all compounds tested hit in one or more screens of this group. Calls follow the shape of the dose curve; as a rule, active = well fitted curve in the direction sought with a large enough effect; inconclusive = small, poorly fitted or top-dose-only effect, or another doubt; inactive = no such curve, though single readings can be large; an effect the other way counts as inactive or inconclusive.
SMILES,L3MBTL1 inh-1,G9a block,HP1b binding inh,BAZ2B inh,JMJD2A Tudor,L3MBTL1 inh-2,AlphaScreen ctr2
O=C(CSc1nnc2c(n1)[nH]c1ccc(F)cc12)N1CCOCC1,.,.,.,.,.,/,/
COC(=O)c1cc(C)ccc1OCc1ccc([N+](=O)[O-])cc1,/,/,?,.,.,/,/
O=C(CCCC(=O)N/N=C\c1ccccn1)N/N=C\c1ccccn1,.,?,.,?,.,/,/
COCCOC(=O)C1=C(C)NC2=C(C(=O)CCC2)C1c1ccc(N(C)C)cc1 (stereo not drawn),.,?,.,.,.,/,/
C#CCOCCOCCOCCNc1nc(N2CCOCC2)nc(N2CCN(C(=O)[C@H](Cc3cc4ccccc4[nH]3)n3cc([C@@H](N)CC(C)C)nn3)CC2)n1,.,?,.,.,?,/,/
Cc1ccc(/C=C/C(=O)NCc2ccccn2)o1,32µM,?,?,45µM,50µM,7.5,.
CC(=O)c1ccc(NC(=O)CSc2nnc(-c3ccco3)c(-c3ccco3)n2)cc1,25µM,/,32µM,45µM,22µM,15,?
COc1ccc(N2CCN(CCCNC(=O)C3CCCN(S(=O)(=O)c4c(C)n[nH]c4C)C3)CC2)cc1 (stereo not drawn),/,?,.,.,.,/,/
COc1ccc(C(=O)NCCc2c[nH]c3ccccc23)cc1OC,.,/,.,.,.,/,/
CC(C)(C)c1ccc(/C=N/N2C(=O)CSC2=S)cc1,/,?,.,?,.,/,/
Cc1c(Cl)cccc1NC(=O)CN1C(=O)COc2ccc(S(=O)(=O)N3CCCCCC3)cc21,/,.,.,.,.,/,/
COCCN(C(=O)COC(=O)Cc1coc2cc(C)ccc12)c1c(N)n(Cc2ccccc2)c(=O)[nH]c1=O,25.1µM,?,.,?,.,26.7,.
COc1cccc(/C=N/Nc2nc3ccccc3[nH]2)c1O,.,/,.,.,?,/,/
COc1ccc(Oc2ncc3nc(-c4cccc(C#N)c4)c(=O)n(CCC#N)c3n2)cc1,/,.[0.501 µM],/,/,/,/,/
COc1ccc(S(=O)(=O)N2CCOCC2)cc1NC(=O)C1CCN(S(=O)(=O)c2ccc(Cl)cc2)CC1,/,/,.,/,.,/,/
Cc1ccc(C)c(NC(=O)NCc2ccccn2)c1,/,/,.,.,.,/,/
COc1cnc(-c2ccccn2)nc1N(C)C,3.98µM,.,.,4.47µM,22.4µM,6.7,.
CSc1nc2ccc(NC(=O)C3=NNC(=O)CC3)cc2s1,.,.,.,.,.,/,/
COc1ccc(-n2cnc3cc(C(=O)NCCC4=CCCCC4)ccc32)cc1,/,.,.,.,.,/,/
Cc1nnc(NC(=O)C2CCN(S(=O)(=O)c3ccc(F)c(Cl)c3)CC2)o1,35.5µM,.,.,31.6µM,3.55µM,?,.
Cc1ccc2nc(NC(=O)C3CCN(S(=O)(=O)c4cc([N+](=O)[O-])ccc4Cl)CC3)sc2c1,10µM,?,?,35µM,40µM,9.5,.
O=C(O)c1cc(Cl)c2c(c1)[C@@H]1C=CC[C@@H]1[C@H](c1ccc(S(=O)(=O)N3CCOCC3)cc1)N2,22.4µM,22.4µM,.,50.1µM,79.4µM,26.7,?
C=CCn1c(SCC(=O)c2ccc(O)c(O)c2)nnc1-c1ccc(OC)cc1,8.91µM,.[0.501 µM],.,.,?,13.4,.
CCOc1ccccc1-n1nnnc1SCC(=O)NC(=O)NCc1ccco1,25µM,79µM,.,50µM,?,21,.
CNc1nc(C(=O)O)nc(N2CCOCC2)n1,20µM,5.62µM,.,11.2µM,4.47µM,?,?
SMILES,L3MBTL1 inh-1,G9a block,HP1b binding inh,BAZ2B inh,JMJD2A Tudor,L3MBTL1 inh-2,AlphaScreen ctr2
CN(c1ccccc1)c1ccc(/C=C(\CCC(=O)O)c2nc3ccccc3s2)cc1[N+](=O)[O-],28.2µM,?,?,11.2µM,44.7µM,23.8,?
O=C(O)CSC1CC(=O)N(c2ccc(Cl)cc2)C1=O (stereo not drawn),.,?,.,.,.,/,/
COc1cc(OC)c(NC(=O)c2cc3c(=O)oc4ccc(C)cc4c3s2)cc1Cl,/,.,.,.,.,/,/
COc1ccc(-n2cccc2/C=C2\C(=N)N3N=C(c4ccco4)SC3=NC2=O)cc1,15.8µM,?,.,39.8µM,14.1µM,2.67,?
Nc1nc(-c2ccccn2)nc(N)c1Cc1c(F)cccc1Cl,3.55µM,.,.,8.91µM,79.4µM,10.6,.
O=C(O)/C=C\C(=O)Nc1ccc(N2CCN(c3ccc(Cl)c(Cl)c3)CC2)cc1,25µM,32µM,?,32µM,40µM,13,?
O=c1c(-c2cccc(Cl)c2)nc2cncnc2n1Cc1ccccc1Cl,/,.[12.7 µM],/,/,/,/,/
O=C(Nc1ccc(S(=O)(=O)Nc2ncccn2)cc1)c1ccc2ncsc2c1,20µM,44.7µM,.,39.8µM,35.5µM,?,.
Cc1ccc(N=Nc2ccc(O)c3ncccc23)cc1,40µM,?,?,?,?,17,?

# High-throughput results (PubChem BioAssay)
